According to PubChem BioAssay (NCATS):
Records with an inconclusive call do not appear. The source made the active and inactive calls. Unless noted, calls come from the whole dose curve; as a rule, active = well fitted inhibition curve with a large enough effect; inconclusive = small, poorly fitted or top-dose-only effect; inactive = flat fitted curve, though single readings scatter. Non-standard residues stand in square brackets, D forms with d. Residues, ends and D or L forms follow the SMILES beside them. *: point of attachment. Sta = CC(C)C[C@H](N)[C@@H](O)CC(=O)O; Isovaleryl = CC(C)CC(=O)*

How the values were obtained:
[1] = qHTS drug screen for cell cycle checkpoint inhibitors in PARPi-resistant BRCA-mutant ovarian cancer cell lines. (AID 1963452; calls by dose curve); details: PEO1/OlaR viability, CellTiter-Glo luminescence, 96 h, stronger effect = lower value
How it was run: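 PEO1, PEO4 and PEO1/OlaR ovarian cancer cells, 600 per well, exposed 96 h at 37C to a dilution series. Viability read by CellTiter-Glo luminescence, normalized to DMSO and empty wells; activity summarized as Z-AUC.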

[2] = qHTS for identification of novel therapeutic agents for treatment of microphthalmiaassociated transcription factor (MiT) renal cell carcinoma (RCC) (AID 1963991; calls by dose curve; note: potency is the fitted concentration of half-maximal effect;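 for z-score: curves scaled with 100% = DMSO viability and 0% = empty wells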); details: CellTiter-Glo, 48 h; for z-score: stronger effect = lower value
How it was run: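 UOK109/UOK124/UOK145 (TFE3 fusions, three partners); 500 cells/well; MIPE v4.0, 1912 cpds, 11 conc.; 48 h, 37 C; CellTiter-Glo, 15 min RT; lum. Norm.: DMSO 100%, empty 0%.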

[3] = qHTS profiling for inhibitors of Plasmodium falciparum proliferation (AID 504749);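 note: 0% = DMSO vehicle and full inhibition = artemisinin control; nearly all actives have a fitted effect of over 60% in size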; details: P. falciparum in erythrocytes, SYBR Green DNA, 72 h, at 28.7 µM (top of the series)
How it was run: (§1)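 Three-day growth assay of blood-stage parasites in erythrocytes (0.3% parasitemia, 2.5% hematocrit) at 37 C, 5% CO2, quantified by SYBR Green DNA staining after overnight detergent lysis.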

3D7 = assay: as above; details: P. falciparum in erythrocytes, SYBR Green DNA, 72 h; series mostly up to 28.7 µM
How it was run: as §1

7G8 = assay: as above; details: P. falciparum in erythrocytes, SYBR Green DNA, 72 h; series mostly up to 28.7 µM
How it was run: as §1

AA1029 = assay: as above; details: P. falciparum in erythrocytes, SYBR Green DNA, 72 h; series mostly up to 28.7 µM
How it was run: as §1

AS120 = assay: as above; details: P. falciparum in erythrocytes, SYBR Green DNA, 72 h; series mostly up to 28.7 µM
How it was run: as §1

ATS189 = assay: as above; details: P. falciparum in erythrocytes, SYBR Green DNA, 72 h; series mostly up to 28.7 µM
How it was run: as §1

ATS95 = assay: as above; details: P. falciparum in erythrocytes, SYBR Green DNA, 72 h; series mostly up to 28.7 µM
How it was run: as §1

C2A = assay: as above; details: P. falciparum in erythrocytes, SYBR Green DNA, 72 h; series mostly up to 28.7 µM
How it was run: as §1

CP185 = assay: as above; details: P. falciparum in erythrocytes, SYBR Green DNA, 72 h; series mostly up to 28.7 µM
How it was run: as §1

CP191 = assay: as above; details: P. falciparum in erythrocytes, SYBR Green DNA, 72 h; series mostly up to 28.7 µM
How it was run: as §1

CP192 = assay: as above; details: P. falciparum in erythrocytes, SYBR Green DNA, 72 h; series mostly up to 28.7 µM
How it was run: as §1

CP194 = assay: as above; details: P. falciparum in erythrocytes, SYBR Green DNA, 72 h; series mostly up to 28.7 µM
How it was run: as §1

CP201 = assay: as above; details: P. falciparum in erythrocytes, SYBR Green DNA, 72 h; series mostly up to 28.7 µM
How it was run: as §1

CP211 = assay: as above; details: P. falciparum in erythrocytes, SYBR Green DNA, 72 h; series mostly up to 28.7 µM
How it was run: as §1

CP215 = assay: as above; details: P. falciparum in erythrocytes, SYBR Green DNA, 72 h; series mostly up to 28.7 µM
How it was run: as §1

CP217 = assay: as above; details: P. falciparum in erythrocytes, SYBR Green DNA, 72 h; series mostly up to 28.7 µM
How it was run: as §1

CP203 = assay: as above; details: P. falciparum in erythrocytes, SYBR Green DNA, 72 h; series mostly up to 28.7 µM
How it was run: as §1

[4] = measured here: PEO1 parental Z-AUC
[5] = TFE3-RCC UOK109 viability, measured here: UOK109 Z-AUC
[6] = TFE3-RCC viability, measured here: UOK124 Z-AUC
[7] = TFE3-RCC viability, measured here: UOK145 Z-AUC

N[C@@H](Cc1cc(I)c(Oc2cc(I)c(O)c(I)c2)c(I)c1)C(=O)O
0.737: z-score [2, 5]
inactive: Z-AUC [1] -1.16 | activity, negative = inhibition ([3]; parasite line A) -3.11% | activity, negative = inhibition ([3]; parasite line B) -2.18% | Potency (3D7) | Potency (7G8) | Potency (AA1029) | Potency (AS120) | Potency (ATS189) | Potency (ATS95) | Potency (C2A) | Potency (CP185) | Potency (CP191) | Potency (CP192) | Potency (CP194) | Potency (CP201) | Potency (CP211) | Potency (CP215) | Potency (CP217)
0.682: z-score [2, 6]
-0.169: Z-AUC ([1]; measured here: PEO4 Z-AUC)
-0.336: Z-AUC [1, 4]
0.762: z-score [2, 7]

CC(C)CC(=O)N[C@H](C(=O)N[C@H](C(=O)N[C@@H](CC(C)C)[C@@H](O)CC(=O)N[C@@H](C)C(=O)N[C@@H](CC(C)C)[C@@H](O)CC(=O)O)C(C)C)C(C)C (Isovaleryl-VV[Sta]A[Sta]-OH)
inactive: Z-AUC [1] 0.839
0.464: Z-AUC [1, 4]
0.353: z-score [2, 5]
0.758: z-score [2, 7]
0.507: Z-AUC ([1]; measured here: PEO4 Z-AUC)
0.618: z-score [2, 6]

CCCOc1ccc2nc(NC(=O)OC)[nH]c2c1
inactive: Z-AUC [1] -0.576 | activity, negative = inhibition ([3]; parasite line A) -0.812% | activity, negative = inhibition ([3]; parasite line B) 13.5% | Potency (3D7) | Potency (7G8) | Potency (AA1029) | Potency (AS120) | Potency (ATS189) | Potency (ATS95) | Potency (C2A) | Potency (CP185) | Potency (CP191) | Potency (CP192) | Potency (CP194) | Potency (CP201) | Potency (CP211) | Potency (CP215) | Potency (CP217)
-0.504: Z-AUC [1, 4]
-2.16: z-score [2, 7]
-0.563: Z-AUC ([1]; measured here: PEO4 Z-AUC)
-3.82: z-score [2, 6]
-2.25: z-score [2, 5]
active: Potency ([2]; TFE3-RCC UOK109 viability, active = Z-AUC below -0.8 in all three lines) 7.43 nM

O=P(O)(O)C(O)(Cn1ccnc1)P(=O)(O)O
1.01: z-score [2, 7]
1.58: Z-AUC [1, 4]
inactive: Z-AUC [1] 1.02 | activity, negative = inhibition ([3]; parasite line A) 8.24% | activity, negative = inhibition ([3]; parasite line B) -1.43% | Potency (3D7) | Potency (7G8) | Potency (AA1029) | Potency (AS120) | Potency (ATS189) | Potency (ATS95) | Potency (C2A) | Potency (CP185) | Potency (CP191) | Potency (CP192) | Potency (CP194) | Potency (CP201) | Potency (CP211) | Potency (CP215) | Potency (CP217)
1.17: z-score [2, 6]
2.08: Z-AUC ([1]; measured here: PEO4 Z-AUC)
0.735: z-score [2, 5]

CCC1=C(C)CN(C(=O)NCCc2ccc(S(=O)(=O)NC(=O)NC3CCC(C)CC3)cc2)C1=O (stereo not given)
0.718: z-score [2, 7]
0.513: z-score [2, 6]
0.144: Z-AUC ([1]; measured here: PEO4 Z-AUC)
inactive: Z-AUC [1] -0.196 | activity, negative = inhibition ([3]; parasite line A) 6.02% | activity, negative = inhibition ([3]; parasite line B) 7.16% | Potency (3D7) | Potency (7G8) | Potency (AA1029) | Potency (AS120) | Potency (ATS189) | Potency (ATS95) | Potency (C2A) | Potency (CP185) | Potency (CP191) | Potency (CP192) | Potency (CP194) | Potency (CP201) | Potency (CP203) | Potency (CP211) | Potency (CP215) | Potency (CP217)
0.246: Z-AUC [1, 4]
0.704: z-score [2, 5]
